Screens (PubChem)
An excerpt weighted towards active compounds, which were near 17% of everything screened.
TGFb inhibitor = TGF-b pathway inhibition. HepG2 CAGA-GFP TGF-b/SMAD3 reporter, GFP fluorescence, 18 h; TGF-beta stimulated, 500 pg/mL final. Potency, µM (series often up to 46.1 µM), for the others: top-dose activity, negative = inhibition, usual class: inhibitors. actives 1.2% (n = 410,000). AID 588855; note: % is set by controls: 0 for no effect and ±100 for the full control effect; nearly all actives have a fitted effect of over 65% in size
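Per well, imaged GFP fluorescence of HEPG2 CAGA-GFP cells gives the signal; cells get compound, then TGF-beta (500 pg/mL final), 18 h at 37 degrees C; %Activity versus -TGF-beta and +DMSO controls.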
TDP1 cell noCPT = qHTS for Inhibitors of human tyrosyl-DNA phosphodiesterase 1 (TDP1): qHTS in cells in absence of CPT; AID 686978, 2013; DT40 Tdp1-/- hTDP1 cells, no CPT, ATP luminescence, 48 h; Potency, µM (doses to about 46.2 µM), inactives show top-dose activity change, negative = growth inhibition, most hits filed as inhibitors; actives 15% (n = 420,000); note: % is set by controls: 0 for no effect and ±100 for the full control effect; nearly all actives have a fitted effect of over 55% in size
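Luminescent ATP content (CellTiter-Glo) served as the growth readout. Knockout chicken DT40 cells expressing human TDP1 were exposed to compounds without camptothecin for a minimum 48 hr at 37 °C.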
HT1080 IDH1KD tx = HT-1080 IDH1 knockdown cell toxicity (counter line); HT-1080 IDH1 knockdown viability, ATP luminescence, 48 h; Potency, µM (top dose mostly 46.1 µM), for inactives: top-dose activity, negative = toxicity, usual class: cytotoxic; actives 2% (n = 360,000); AID 686971;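 note: 0% = DMSO wells and -100% = cell-free medium wells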
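% activity derives from luminescence (CellTiter-Glo), normalised to DMSO and no-cell wells. HT-1080-IDH1KD cells, 750/well, had 48 h compound exposure at 37 °C.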
DT40 TDP1 CPT = growth inhibition of DT40 Tdp1-/-;hTDP1 cells with camptothecin (screen for TDP1 inhibitors). chicken DT40 Tdp1-/-;hTDP1 cells + 20 nM CPT, ATP luminescence, 48 h. Potency, µM (top dose mostly 46.2 µM), inactives show top-dose activity change, negative = growth inhibition, usual class: inhibitors. actives 12% (n = 420,000). AID 686979; note: % is set by controls: 0 for no effect and ±100 for the full control effect; nearly all actives have a fitted effect of over 55% in size
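Chicken DT40 Tdp1-/- cells complemented with human TDP1, 400 cells/well, exposed to compounds plus 20 nM camptothecin for at least 48 h at 37 C; viability read as ATP content by CellTiter-Glo luminescence.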
HT1080NT lethal = kills 2HG-producing HT-1080-NT fibrosarcoma cells. HT-1080-NT fibrosarcoma viability, CellTiter-Glo ATP luminescence, 48 h. Potency, µM (highest dose often 46.1 µM), inactives show at the top dose activity, negative = less viability, most hits filed as cytotoxic. actives 1.6% (n = 360,000). AID 686970;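 note: NT is the 2HG producing partner of a matched IDH1 knockdown line; 0% = DMSO-treated cells and -100% = media-only wells without cells; nearly all actives have a fitted effect of over 55% in size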
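750 cells/well, RPMI + 5% FBS; 2 h settle, compound pin-transfer, 48 h at 37 degrees C. CellTiter-Glo 10 min RT, luminescence. Normalized to DMSO and media-only wells.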
HepG2 tox-1 = HepG2 cytotoxicity, counter-screen for TGF-b inhibitors; Potency, µM (titrated, usually from 46.1 µM), inactives show at the highest dose activity change, negative = cytotoxicity, hits mostly cytotoxic; actives 0.76% (n = 410,000); HepG2 CAGA-GFP viability, ATP luminescence, 18 h; AID 588856
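CellTiter-Glo luminescence gave cytotoxicity after 18 hours at 37 degrees C. The cells were HepG2 CAGA-GFP in 1% FBS DMEM, stimulated with 500 pg/mL TGF-beta after compound addition. %Activity was normalised to no-cell wells (complete cell-killing) and DMSO (no toxicity), and curves were fitted and classified.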
TGFb confirm = TGF-b pathway inhibition, cherry-pick retest; actives 63% (n = 1,600); HepG2 CAGA-GFP TGF-b reporter, GFP fluorescence, 18 h; cells stimulated with TGF-beta, 500 pg/mL; shares compounds with TGFb inhibitor; AID 720534; Potency, µM (titrated, usually from 46.1 µM), for the others: at the top dose activity, negative = inhibition, hits mostly inhibitors; note: % is set by controls: 0 for no effect and ±100 for the full control effect; nearly all actives have a fitted effect of over 65% in size
HepG2 tox-2 = toxic to HepG2 cells in TGF-b counterscreen | HepG2 CAGA-GFP viability, ATP luminescence, 18 h; cells stimulated with TGF-beta, 500 pg/mL | shares compounds with TGFb inhibitor | Potency, µM (highest dose often 46.1 µM), for the others: at the highest dose activity, negative = cytotoxicity, hits mostly inhibitors | actives 27% (n = 1,600) | AID 720535; note: % is set by controls: 0 for no effect and ±100 for the full control effect; nearly all actives have a fitted effect of over 70% in size
TGFb CCL64 inh = TGF-b inhibition, CCL64 orthogonal assay | shares compounds with TGFb inhibitor | CCL64 CAGA-GFP reporter, TGF-b stimulated, GFP fluorescence, 18 h | Potency, µM (series often up to 46.1 µM), for the others: at the highest dose activity, negative = inhibition, usual class: inhibitors | actives 41% (n = 1,600) | AID 720536; note: nearly all actives have a fitted effect of over 65% in size
TGFb COP inh = blocks TGF-b signaling in HepG2 COP reporter; Potency, µM (doses to about 46.1 µM), for inactives: at the highest dose activity, negative = inhibition, usual class: inhibitors; shares compounds with TGFb inhibitor; HepG2 COP-GFP TGF-b reporter, GFP fluorescence, 18 h; cells stimulated by added recombinant TGF-beta; AID 720537; actives 3% (n = 1,600); note: nearly all actives have a fitted effect of over 70% in size
* = called active by the depositor. Calls come from the whole dose curve; as a rule, active = well fitted curve in the direction sought with a large enough effect; inconclusive = small, poorly fitted or top-dose-only effect, or another doubt; inactive = no such curve, though single readings can be large; an effect the other way counts as inactive or inconclusive. Potency is the fitted concentration of half-maximal effect.

Results for CC1(C)S[C@@H]2[C@H](NC(=O)C(c3ccccc3)S(=O)(=O)O)C(=O)N2[C@H]1C(=O)O (stereo partly specified) ?
TDP1 cell noCPT: 1.1%; DT40 TDP1 CPT: -5.0%

What do the screens show for `CCC(Sc1ncccc1Nc1ccccn1)C(=O)O` (stereo unspecified)?
TGFb inhibitor: -12.5%; TDP1 cell noCPT: -16.2%; HT1080 IDH1KD tx: 9.2%; DT40 TDP1 CPT: -6.1%; HT1080NT lethal: -2.9%; HepG2 tox-1: -16.0%

What do the screens show for `Cc1ccc(NC(=O)CSc2nnc(C3CC3)n2C)cc1S(=O)(=O)N1CCCCC1`?
TGFb inhibitor: inconclusive; TDP1 cell noCPT: -6.3%; HT1080 IDH1KD tx: -0.8%; DT40 TDP1 CPT: -5.7%; HT1080NT lethal: 3.0%; HepG2 tox-1: 6.2%

Results for O=C(Nc1ccccc1N1CCCC1)c1cccc(Cl)c1Cl ?
TGFb inhibitor: -17.9%; TDP1 cell noCPT: inconclusive; HT1080 IDH1KD tx: 5.7%; DT40 TDP1 CPT: -26.1%; HT1080NT lethal: 3.1%; HepG2 tox-1: -26.2%

Results for COc1ccc(CNC(=O)C[C@H]2C[C@H](C(=O)N3CCCCC3)[C@@]3(CCc4ccccc4)c4[nH]c5ccc(Cl)cc5c4CCN3C2=O)cc1OC ?
TGFb inhibitor: 6.31µM*; TDP1 cell noCPT: 10.3µM*; HT1080 IDH1KD tx: 0.6%; DT40 TDP1 CPT: 10.3µM*; HT1080NT lethal: 3.3%; HepG2 tox-1: -2.6%; TGFb confirm: 8.2µM*; HepG2 tox-2: -17.5%; TGFb CCL64 inh: 6.51µM*; TGFb COP inh: 32.5%

Results for O=C(Nc1ccc(F)cc1F)Nc1sccc1-c1nc2ccccc2s1 ?
TGFb inhibitor: 11.2µM*; TDP1 cell noCPT: inconclusive; HT1080 IDH1KD tx: 0.9%; DT40 TDP1 CPT: 0.0%; HT1080NT lethal: inconclusive; HepG2 tox-1: 0.5%; TGFb confirm: inconclusive; HepG2 tox-2: -16.5%; TGFb CCL64 inh: inconclusive; TGFb COP inh: -4.9%

Results for Cc1ccc(NCCCn2cnc3c(OCc4ccccc4)ncnc32)cc1C ?
TGFb inhibitor: 17.8µM*; TDP1 cell noCPT: inconclusive; HT1080 IDH1KD tx: -27.3%; DT40 TDP1 CPT: inconclusive; HT1080NT lethal: -20.6%; HepG2 tox-1: -24.5%; TGFb confirm: 6.51µM*; HepG2 tox-2: inconclusive; TGFb CCL64 inh: inconclusive; TGFb COP inh: 66.6%

What do the screens show for `COC(=O)c1c(NC(=O)c2ccc(C(=O)c3ccccc3)cc2)sc2c1CC(C)(C)NC2(C)C`?
TGFb inhibitor: 3.1%; TDP1 cell noCPT: inconclusive; HT1080 IDH1KD tx: 10.0%; DT40 TDP1 CPT: -14.2%; HT1080NT lethal: -2.1%; HepG2 tox-1: -19.0%

What do the screens show for `COc1ccc(OCC(O)CNC(C)c2ccccc2)cc1` (stereo unspecified)?
TGFb inhibitor: -7.0%; TDP1 cell noCPT: inconclusive; HT1080 IDH1KD tx: -22.8%; DT40 TDP1 CPT: inconclusive; HT1080NT lethal: -25.1%; HepG2 tox-1: -30.3%

Results for Oc1ccccc1-c1n[nH]c(-c2ccccc2O)n1 ?
TGFb inhibitor: 2.82µM*; TDP1 cell noCPT: 5.17µM*; HT1080 IDH1KD tx: inconclusive; DT40 TDP1 CPT: 3.66µM*; HT1080NT lethal: inconclusive; HepG2 tox-1: -60.8%; TGFb confirm: inconclusive; HepG2 tox-2: inconclusive; TGFb CCL64 inh: inconclusive; TGFb COP inh: 4.2%

What do the screens show for `CC(=O)Nc1nc(C)c(-c2csc(Nc3cccc([N+](=O)[O-])c3)n2)s1`?
TGFb inhibitor: inconclusive; TDP1 cell noCPT: 5.17µM*; HT1080 IDH1KD tx: inconclusive; DT40 TDP1 CPT: 8.2µM*; HT1080NT lethal: inconclusive; HepG2 tox-1: -41.4%; TGFb confirm: -2.7%; HepG2 tox-2: inconclusive; TGFb CCL64 inh: inconclusive; TGFb COP inh: 43.7%

What do the screens show for `CCCCNc1nc(Oc2ccc(OCC)nn2)nc(N2CCOCC2)n1`?
TGFb inhibitor: 8.0%; TDP1 cell noCPT: inconclusive; DT40 TDP1 CPT: -20.2%; HepG2 tox-1: 0.1%

How did Cc1ccc(-c2cc(C(=O)N3CCCc4ccccc43)no2)cc1 do in these assays?
TGFb inhibitor: -3.4%; TDP1 cell noCPT: 2.7%; HT1080 IDH1KD tx: 18.1%; DT40 TDP1 CPT: -3.9%; HT1080NT lethal: 8.8%; HepG2 tox-1: 2.7%

What do the screens show for `Cc1onc(-c2c(F)cccc2Cl)c1C(=O)Nc1nnc(C(F)(F)F)s1`?
TGFb inhibitor: 17.8µM*; TDP1 cell noCPT: 14.6µM*; HT1080 IDH1KD tx: inconclusive; DT40 TDP1 CPT: 11.6µM*; HT1080NT lethal: inconclusive; HepG2 tox-1: -26.0%; TGFb confirm: 20.6µM*; HepG2 tox-2: inconclusive; TGFb CCL64 inh: inconclusive; TGFb COP inh: 35.2%
